The source of these data is PubChem BioAssay AID463173 (ICCB-Longwood Screening Facility, Harvard Medical School, 2010).

About 1,700 (3.3%) of roughly 52,000 compounds were called active. The sample as a whole holds a higher share of actives than the screen did. Unmarked numbers belong to inactive results. Cut-off read from the data, not from the text of the source: active = survival mostly below about 52% (no sharp cut-off); inactive = mostly above about 56%.

In this assay the test system is Wild type. As to the kind of experiment: S. aureus survival, RN4220 and DeltatarO strains – OD600, teichoic acid synthesis inhibitors, primary screen (AID 463173). The settings on record: S. aureus RN4220 wild type/DeltatarO growth, OD600, 18 h, stronger effect = lower value, screened at 18.75 µg/mL (by protocol).
With `CCC(C)NC(=O)CCC(=O)N1Cc2ccccc2Oc2ncccc21` (centres undefined), the survival was 121%.
The same measure for `CC1=C(C(=O)Nc2cccc(C)c2C)C2(CCCCC2)OC1=O`: 74%; for `COCCn1c(CNC(=O)c2cccc(N(C)C)c2)nc2cccnc21`: 65%; for `O=C(Nc1ccc(N2CCN(CCOc3ccc(Cl)cc3)CC2)c(C(=O)O)c1)c1ccc(F)cc1`: -3% (active).
The same measure for `CCc1ccc(C(=O)CC2(O)C(=O)N(CCc3ccccc3)c3ccc(Br)cc32)cc1` (centres undefined): 36%; for `Cc1ccc(-n2nc(C)c3c(C(=O)NCc4ccccc4)cc(C4CC4)nc32)cc1`: 82%; for `Nc1ccc(-c2nc3c(Cl)cccc3[nH]2)cc1`: 125%.
The same measure for `O=C(CCC1N=C2c3ccccc3N=C(SCc3ccccc3Cl)N2C1=O)N1CCN(c2ccccc2)CC1` (centres undefined): 65%; for `CCOC(=O)c1ccccc1NC(=O)CCOc1ccccc1`: 6% (active); for `COCCCNC(=O)c1ccc(CSc2nc3cccnc3n2Cc2ccc(OC)cc2)cc1`: 94%.
Consider `CC1CCN(c2nc3nonc3nc2Nc2ccc(F)cc2)CC1`, for which the survival is 103%.
As for `CCCCn1cc(S(=O)(=O)c2ccc(Cl)cc2)c(=O)c2cc(F)c(N3CCCCC3)cc21`, the survival is 105%.
The same measure for `COc1ccc2[nH]c(=O)c(CN(C(=O)c3cccc(Cl)c3)c3ccccc3OC)cc2c1`: 81%.
Then `O=C(NC1CCCCCC1)c1ccc(CS(=O)c2ccc(Br)cc2)o1` (centres undefined), with 94%; and `CCCCN(Cc1ccco1)C(=O)c1cc2c(s1)-c1c(C)cccc1OC2`, with 13% (active); and `Cc1ccc(-n2nc(CO)c(C(=O)NCCC(C)C)n2)cc1C`, with 116%.
The same measure for `OC1N(CN2CCN(c3ccccc3F)CC2)c2ccccc2C12OCCCO2` (centres undefined): 104%; for `CCOC(=O)C(C)Sc1nc(-c2ccccc2Cl)cc(-c2ccccc2)c1C#N` (centres undefined): 79%; for `Fc1ccc(-n2ncc3c(NCCC4=CCCCC4)ncnc32)cc1`: 59%.
Turning to `Cn1c(COc2ccccc2Br)nc2ccccc21`, the survival was 106%.
Then `COc1ccccc1N1CCN(C(=O)c2cnn(-c3ccc(F)cc3F)c2C2CCNCC2)CC1`, with 0% (active); and `CCOC(=O)c1c(S(=O)(=O)N2CCC(C(=O)Nc3ncccc3C)CC2)c(C)n(C)c1C`, with 72%; and `Cc1cc(Nc2ccc(C(=O)O)c(O)c2)n2ncnc2n1`, with 72%.
The same measure for `COc1ccc(C(C)=O)cc1CSc1nc(NCc2ccc(Cl)cc2)c2ccccc2n1`: 0% (active); for `c1ccc(-c2cc3ccsc3s2)cc1`: 111%.
Then `O=S(=O)(Nc1ccccc1C(F)(F)F)c1ccc(N2CCCCS2(=O)=O)cc1`, with 136%.
Turning to `CCC1Oc2ccccc2N(CC(=O)NCc2ccccc2)C1=O` (centres undefined), the survival was -3% (active).
For the compound `CCOC(=O)Cc1c(C)nc2c(-c3ccc(Cl)cc3)c(C(F)(F)F)nn2c1C`, the survival was 49%.
`CCC1=Nc2cc(C(=O)N3CCC(C)CC3)ccc2Sc2ccc(C)cc21`: the survival was -1% (active).
Then `COc1ccc(NC(=O)CSc2nc(-c3ccccc3)nc3cc(=O)[nH]n23)cc1`, with 73%.
The same measure for `Cc1ccc(CNC(=O)CCCc2nnc3n(C)c(=O)c4sccc4n23)cc1`: 92%; for `O=C(CSc1n[nH]c(-c2ccccc2Cl)n1)N1CCN(c2ccccc2F)CC1`: 123%; for `O=c1sc2ccccc2n1CCc1ccccc1`: 108%.
Then `COc1ccc(C(CC(=O)Nc2cc(OC)c(OC)c(OC)c2)N2Cc3ccccc3C2=O)cc1` (centres undefined), with 65%; and `CCc1ccc(-n2nc3cc(C)c(NC(=O)c4cc(OC)cc(OC)c4)cc3n2)cc1`, with 69%.
`CC(=O)N1CCc2cc(S(=O)(=O)C(C)CC(=O)Nc3ccc(Br)c(C)c3)ccc21` (centres undefined): the survival is -6% (active).
Then `O=C(NCc1ccccc1)c1cc(Sc2cccc(Cl)c2)nc2ccccc12`, with 78%; and `CCCCNc1nc2c(S(=O)(=O)c3ccc(Cl)cc3)nnn2c2ccsc12`, with 89%; and `CCn1c2ccccc2c2cc(CN3CCN(Cc4cc(OC)c(O)c(OC)c4)CC3)ccc21`, with 54%.
Then `COc1ccc(S(=O)(=O)N2CCC(n3c(C)nc4cccnc43)CC2)cc1Cl`, with 131%; and `COc1ccc(CNC(=O)Cn2c(=O)oc3cc(S(=O)(=O)N4CCCC4)ccc32)cc1`, with 91%; and `COc1cc(OC)c(NC(=O)c2cn(C3CCCC3)c(=O)c3c2c2ccccc2n3C)cc1Cl`, with 80%.
Then `Cc1nn(C(=O)COc2ccccc2Br)c(C)c1Sc1ccccc1`, with 57%; and `COC(=O)C1CCN(S(=O)(=O)c2ccc(OC)cc2)CC1`, with 102%.
`Cc1ccc(Cn2c(=O)n(Cc3ccco3)c(=O)c3sc4ccccc4c32)cc1`: the survival was 94%.
As for `Fc1ccc(F)c(Nc2c3c(nc4ccc(Cl)cc24)CCC3)c1`, the survival was -1% (active).
The same measure for `CCc1cccc(NC(=O)CSc2ncc3c(n2)-c2ccccc2N(CC)S3(=O)=O)c1`: 95%; for `COc1ccc(-c2cc(C(F)(F)F)nc(SCC(=O)N(C)Cc3ccccc3)n2)cc1`: -1% (active); for `Cc1ccc(C(=O)N2CCN(c3cccc(Cl)c3)CC2)cc1-n1c(C)nc2cccnc21`: 84%.
The same measure for `COc1ccc(Nc2oc(/C=C/c3ccccc3OC)nc2C#N)cc1`: 86%; for `COc1ccc2c(c1)c1c(c(=O)n(-c3cccc(C)c3)c(=O)n1CC(=O)NCCC1=CCCCC1)n2C`: 74%; for `O=C(Nc1c[nH]c2cc(Cl)ccc2c1=O)N1CCCCC1`: 85%.
For the compound `CCN(C(=O)C1CCC(CNS(=O)(=O)c2cccc3nsnc23)CC1)c1cccc(C)c1` (centres undefined), the survival was 86%.
For `CC1CCc2c(sc(NC(=O)CCCOc3ccc(C(C)(C)C)cc3)c2C(N)=O)C1` (centres undefined), the survival is 79%.
Then `Cc1cc(C)n(-c2nnc(Nc3ccc(C(C)C)cc3)c3ccccc23)n1`, with 74%; and `CCOc1ccc(OCC)c(NS(=O)(=O)c2ccc3[nH]c(=O)ccc3c2)c1`, with 0% (active); and `O=C(CCc1ccccc1)NCc1nc2cccnc2n1Cc1ccc(F)cc1`, with -6% (active).
Then `CC(=O)Nc1cccc(NC(=O)C(=O)NCCc2csc3nc(-c4ccccc4F)nn23)c1`, with 57%; and `Nc1nc2nc(-c3ccc(Cl)cc3)cc(C(F)(F)F)n2n1`, with 144%; and `CCn1cc(C(=O)NCc2ccc(C)cc2)c(=O)c2cc(S(=O)(=O)N3CCC(C)CC3)ccc21`, with 128%.
With `CCN1CCN(C(c2ccc(F)cc2)c2sc3nc(-c4ccco4)nn3c2O)CC1` (centres undefined), the survival is 131%.
On to `C#CCn1c(O)c(N=NC(=O)c2ccncc2)c2cc(Br)ccc21`, for which the survival is 110%.
The same measure for `Cc1cc(Cl)ccc1NS(=O)(=O)c1c(C(=O)N2CCCCCC2)c(C)n(C)c1C`: 77%; for `COC(=O)c1ccc([C@@H]2Nc3c(OC)ccc(C)c3[C@@H]3C=CC[C@@H]32)cc1`: 77%.
Then `COCCCn1c(=N)c(C(=O)NCc2cccnc2)cc2c(=O)n3cccc(C)c3nc21`, with 74%; and `COc1ccc(C2c3c(-c4ccccc4O)n[nH]c3C(=O)N2Cc2ccco2)cc1` (centres undefined), with 10% (active).
On to `CCOc1ccccc1CN1CCc2nc(N3CCN(C)CC3)ncc2C1`, for which the survival is -4% (active).
Then `COc1ccc(-c2nnc(SCC(=O)Oc3cc(C)ccc3C)o2)cc1`, with 86%; and `COc1ccc(CNC(=O)c2cnn(-c3ccc(F)cc3)c2-n2cccc2)cc1`, with 113%; and `CCOc1ccc(-n2c(SCc3nc(-c4ccccc4C)no3)nnc2-c2ccccc2)cc1`, with 84%.
Then `CC1CCCN(S(=O)(=O)c2cc3c4c(c2)CC(=O)N4CCC3)C1` (centres undefined), with 81%; and `Cc1ccc2oc(-c3ccc(Cl)c(NC(=O)c4cc5ccccc5o4)c3)nc2c1`, with 66%; and `CCOC(=O)c1c(NC(=O)c2ccc(C)c(C)c2)sc2c1CCCCC2`, with 0% (active).
Then `CCOc1cccc2cc(-c3cn4c(n3)sc3ccccc34)c(=O)oc12`, with 64%; and `O=C1NC(=O)C(Nc2ccccc2Cl)S1` (centres undefined), with 108%.
As for `CCOC(=O)c1cnc2c(Cl)cc(Cl)cc2c1Nc1cc(C(=O)O)ccc1C`, the survival is 61%.
Regarding `NC1=NC(c2cccc(Cl)c2)n2c(nc3ccccc32)N1` (centres undefined), the survival was 97%.
Then `CCOc1ccc(CCNC(c2cccc(Cl)c2)c2nnc(-c3ccccc3)o2)cc1OCC` (centres undefined), with 89%; and `CNC(=O)CSc1ncnc2sc3c(c12)CCCC3`, with 104%; and `CCS(=O)(=O)c1oc(-c2ccc(F)cc2)nc1S(=O)(=O)c1ccc(Br)cc1`, with -1% (active).
Take `Cc1cc(C)c2oc(-c3cccc(NC(=O)c4ccc(Br)o4)c3)nc2c1`: the survival is 45%.
For the compound `CCc1ccc(C2c3c(-c4cc(C)ccc4O)n[nH]c3C(=O)N2CCO)cc1` (centres undefined), the survival was 78%.
Then `C=CCn1c(C(=O)OCC)cc2oc(C)cc21`, with 111%.
Then `COc1ccc(CCNC(=O)CCCn2c(SCC(N)=O)nc3cc4c(cc3c2=O)OCO4)cc1OC`, with 81%; and `COc1ccc(CCC(=O)NC2CC(=O)N(c3ccccc3)C2)cc1` (centres undefined), with 131%; and `Cc1ccc(C)c(S(=O)(=O)c2cn(C)c3cc(F)c(F)cc3c2=O)c1`, with 81%.
The same measure for `Cc1c(-c2cccc(NC(=O)Cc3ccccc3)c2)nc2ncccn12`: 73%.
In the case of `COc1cccc(N2CCN(C(=O)c3cnc4c(-c5ccc(F)cc5)c(C)nn4c3C)CC2)c1`, the survival was -6% (active).
Then `COc1cc2ccccc2cc1C(=O)Nc1ccc2oc(-c3ccc(F)cc3Cl)nc2c1`, with 69%.
